Some of the results follow. Results filed as inconclusive are left out. Unmarked numbers belong to inactive results. Activity calls are given as the source filed them. Calls follow the shape of the dose curve; as a rule, active = well fitted cell-killing curve with a large enough effect; inconclusive = small, poorly fitted or top-dose-only effect, or effect the other way, or another doubt; inactive = no such curve, though single readings can be large or run the other way.
% is scaled to controls: 0 for no effect and ±100 for the full control effect; potency is read from the fitted curve at half-maximal effect.

This test can be described thus: qHTS screen for small molecules that inhibit ELG1-dependent DNA repair: Hit Confirmation with 5FU Viability (AID 624250). To be noted: cell viability with 5-FU; series mostly up to 46.1 µM; activity change, negative = viability loss: at the top concentration. From the text:
Cancer cells divide rapidly compared to normal cells in the body. During cell division, cancer cells need to duplicate their genome by DNA replication. The failure of genome duplication leads to cancer cells' death. Therefore, inhibitors of DNA replication could specifically kill cancer cells. Based on this concept, many chemotherapeutic agents were developed and have been used to treat cancer patients. However, there are a limited number of agents available in the clinical setting, and some of those that do exist have low efficacy and severe side effects. Therefore, if we can find the compounds that effectively block DNA replication either by directly damaging DNA or by inhibiting other cellular mechanisms, the options for cancer treatment will be broadened. With this in mind, we developed a quantitative high-throughput ELG1-luciferase reporter gene assay. Small molecules that specifically block ELG1 function in response to DNA damage can be identified by monitoring the suppression of luciferase activity. Since ELG1 defines a pathway for repairing DNA damage, agents blocking ELG1 function can be used to sensitize cancer cells to chemotherapeutic agents whose mechanism of action involves the induction of DNA damage.
NIH Molecular Libraries Probe Production Network [MLPCN]
NIH Chemical Genomics Center [NCGC]
Assay Provider: Kyungjae Myung, NHGRI, NIH
ELG1-luc HEK293T cells will be seeded in 1536-well plates at a density of 2,000 cells/well. Approximately 5 hours after plating, compounds will be added to the plate by pin tool transfer and 5-fluorouridine will be added by FRD dispenser (final concentration of 5-fluorouridine =10 µM). 16 hours following the addition of the compounds, cell viability will be measured using Cell Titer Glo.
Regarding `Cc1nnc(N/N=C/c2ccccn2)[nH]c1=O`, the “activity change, negative = viability loss” value was -3.65%.

As to `COc1ccc(CNc2ncnc3ccccc23)cc1`, the “activity change, negative = viability loss” value is -1.98%.

With `O=C(C1CCCN(S(=O)(=O)c2ccccc2)C1)N1CCN(c2ccc(F)cc2)CC1` (stereo unspecified), the “activity change, negative = viability loss” value is -2.54%.

Consider `C[C@@H]1C[C@H]2CC[C@H](O2)[C@H](C)C(=O)O[C@@H](C)C[C@@H]2CC[C@@H](O2)[C@@H](C)C(=O)O[C@H](C)C[C@H]2CC[C@H](O2)[C@H](C)C(=O)O[C@@H](C)C[C@@H]2CC[C@@H](O2)[C@@H](C)C(=O)O1`, for which the “activity change, negative = viability loss” value is -10.2%.

Consider `Clc1ccc2nc(-c3ccccc3)nc(C(Cl)Cl)c2c1`, for which the “activity change, negative = viability loss” value was -10.6%.

For the compound `COc1ccc(NS(=O)(=O)c2ccc(Oc3c(C#N)cccc3C#N)cc2)cc1`, the “activity change, negative = viability loss” value was 10.7%.

As for `OCCCNc1nccc(-c2cc(Nc3cccc(Cl)c3)ncn2)n1`, the “activity change, negative = viability loss” value was 6%.

`CC(=O)c1c(C)n(-c2ccc(C)cc2)c2ccc(O)cc12`: the “activity change, negative = viability loss” value is -2.04%.

Regarding `COc1ccc(Nc2cc(=O)oc3ccccc23)cc1`, the “activity change, negative = viability loss” value is -7.76%.

Regarding `CC(C)(CNC(=O)c1ccc(Cl)c(S(=O)(=O)N2CCc3ccccc3C2)c1)N1CCOCC1`, the “activity change, negative = viability loss” value is -8.03%.

Consider `COc1cc(N)c(Cl)cc1C(=O)OCC(=O)c1ccc2c(c1)NC(=O)CO2`, for which the “activity change, negative = viability loss” value is -1.75%.

Consider `CC(=O)[O][Sn]([c]1ccccc1)([c]1ccccc1)[c]1ccccc1`, for which the Potency was 2.81 µM (active).

As for `NC(=O)c1sc2nc3c(c(-c4ccccc4)c2c1N)CCC3`, the “activity change, negative = viability loss” value is 15.6%.

On to `COc1ccc(S(=O)(=O)Nc2ccc3oc(C)c(C(C)=O)c3c2)cc1`, for which the “activity change, negative = viability loss” value was -1.98%.

In the case of `CCc1ccc(N(CC)c2ncnc3nc[nH]c23)cc1`, the “activity change, negative = viability loss” value was -3.52%.

Consider `COc1ccccc1C(=O)Nc1ccc(C)c(S(=O)(=O)N2CCCCC2)c1`, for which the “activity change, negative = viability loss” value was 1.7%.

The values above are taken from PubChem BioAssay (NCATS).
